The results in this text go back to PubChem BioAssay.

Test [1] is described as follows: liver-stage malaria parasite growth inhibition, primary screen, cell-based, HepG2, luciferase luminescence, HepG2 viability (AID 624349; in the data active = parasite load remaining mostly below about 12%, no sharp cut-off; inactive = mostly above about 10%;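 also: 100% = mean of DMSO negative control wells on the same plate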). Particulars: P. berghei liver stage in HepG2, luciferase luminescence, concentration not given here; parasite load remaining: stronger effect = lower value; viability: measured here: HepG2 viability without parasites.
The nature of test [2]: Cy5 fluorescence interference with SSB-bound oligo, artefact control for HCV NS3 helicase inhibitor project, biochemical, NIH Clinical Collection, E. coli SSB (AID 743268).
Test [3] has as its system Hepatitis C virus NS3 helicase. Briefly: HCV NS3 helicase inhibitors, primary screen, biochemical, fluorescence polarization, NIH Clinical Collection (AID 743270). Particulars: NS3 helicase binding to Cy5-dT15 DNA, stronger effect = higher value, concentration not given here. (Fluorescence polarisation rises when a labelled molecule tumbles more slowly, as on binding a larger partner.)

Test [4] has as its target 6-phosphogluconate dehydrogenase, decarboxylating (Homo sapiens) (UniProt P52209). Briefly: 6PGD enzyme inhibitors, primary screen, biochemical, human, recombinant enzyme, NADPH absorbance (AID 1159550;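 active = at least 20% inhibition of 6-phosphogluconate dehydrogenase activity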). As to conditions: recombinant 6PGD, NADPH absorbance 341 nm; at 10 µM; stronger effect = higher value.
A short description of test [5]: sensitizers of A549 cells to miR-34 induction, primary screen, imaging, A549 dox-inducible miR-34, nuclei and caspase counts (AID 1347080;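 active = compounds whose cell count with miR-34 switched on is under 0.7 times the count with it off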). As to conditions: A549 miR-34 inducible, Hoechst nuclei count, 48 h.
Test [6] in a line: survival rescue of mitochondrial mutant cells in low glucose, primary screen, MELAS cybrids, Rieske KO mouse fibroblasts, CellTiter-Glo (AID 1508586;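 active = mean z-score across replicates of 1.96 or higher in either the MELAS or the Rieske mutant cell line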;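 also: z relative to plate mean and SD of compound and empty wells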).
Test [7] concerns the target NAD(+) hydrolase SARM1 (Homo sapiens) (UniProt Q6SZW1). In words: SARM1 TIR NADase inhibitors, cell lysate, NAD-Glo luminescence (AID 1508614;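 active = compound whose remaining NAD level is above about 45 nM, limit read from the data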;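 also: higher remaining NAD means stronger inhibition of SARM1 NADase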). As to conditions: SAM-TIR HEK293T lysate NADase, at 1 µM, stronger effect = higher value.
Test [8] concerns the target Mitogen-activated protein kinase 7 (Homo sapiens) (UniProt Q13164). In words: ERK5 transactivation activators in reporter cells, primary screen, cell-based, HTS (AID 1508626;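 active = luciferase signal above three times the same-plate solvent-only control wells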;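 also: luciferase driven by Gal4-ERK5 fusion binding five Gal4 sites before minimal TATA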). Particulars: HeLa Gal4-ERK5 transactivation, 18 h, at 5 µM, stronger effect = higher value.
A short description of test [9]: viability rescue of complex I mutant cybrids, primary screen, cell-based, galactose medium, ATP luminescence (AID 1645843;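 active = z-score of at least 1.8 in each of two replicates, scored against plate mean and spread of sample wells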;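 also: positive z means more ATP and so rescue of galactose-driven cybrid death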). Particulars: complex I mutant cybrid cells, 72 h, stronger effect = higher value.
Test [10] is described as follows: SU-DIPG-VI glioma cell viability, MIPE4.0 library, CellTiter-Glo luminescence, qHTS (AID 1347066; cut-off not given, nearly all actives have AC50 up to about 30 µM;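 also: cells exposed to compound for 48 hours before readout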). Particulars: CellTiter-Glo ATP luminescence. In general terms: In ATP-based viability assays light output follows the ATP content of the culture.
A short description of test [11]: hESC survival regulators, cell-based (AID 493140).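 Also: cells exposed to compounds for four days before counting.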 Particulars: human embryonic stem cell survival screen; stronger effect = higher value.
Test [12] in a line: differential killing of epithelial or mesenchymal cells, primary screen, imaging, PC-3E GFP, TEM4-18 mCherry, co-culture (AID 1345086;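 active = compounds killing one labelled cell type while sparing the other, by normalised counts and ratio limits, not self-fluorescent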;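 as to all read-outs here: cells exposed to compound for 72 h before imaging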;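 as to red/green cell ratio (normalised): normalised mesenchymal count divided by normalised epithelial count so high means epithelial killing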). Particulars: imaging cell counts, at 1 µM; for red/green cell ratio (normalised): actives lie on both sides, counts scaled to control wells, 1 = unselective.
Where [13] appears, read: stronger effect = lower value, cell number ratio, induced over uninduced.
Setting [14] is: measured here: relative caspase fold change +Dox/-Dox.
The mark [15] stands for this setting: measured here: total cells with miR-34 induction, stronger effect = lower value.
Setting [16] is: measured here: total cells without miR-34 induction.
Setting [17] is: MELAS cybrid survival, CellTiter-Glo 48 h, stronger effect = higher value.
Where [18] appears, read: Rieske KO mouse fibroblast survival, CellTiter-Glo 72 h.
Where [19] appears, read: measured here: epithelial PC-3E GFP cell survival.
The mark [20] stands for this setting: measured here: mesenchymal TEM4-18 mCherry cell survival.

“And” between values parts separate entries of the source, which are not always exact repeats. Identical values can stand only once. Records with an inconclusive call do not appear. The source made the active and inactive calls. Unless noted, no rule for the calls is given here.

Chain of NAD(+) hydrolase SARM1 (Homo sapiens) (Q6SZW1 whole entry, looked up, the tested form may be a part): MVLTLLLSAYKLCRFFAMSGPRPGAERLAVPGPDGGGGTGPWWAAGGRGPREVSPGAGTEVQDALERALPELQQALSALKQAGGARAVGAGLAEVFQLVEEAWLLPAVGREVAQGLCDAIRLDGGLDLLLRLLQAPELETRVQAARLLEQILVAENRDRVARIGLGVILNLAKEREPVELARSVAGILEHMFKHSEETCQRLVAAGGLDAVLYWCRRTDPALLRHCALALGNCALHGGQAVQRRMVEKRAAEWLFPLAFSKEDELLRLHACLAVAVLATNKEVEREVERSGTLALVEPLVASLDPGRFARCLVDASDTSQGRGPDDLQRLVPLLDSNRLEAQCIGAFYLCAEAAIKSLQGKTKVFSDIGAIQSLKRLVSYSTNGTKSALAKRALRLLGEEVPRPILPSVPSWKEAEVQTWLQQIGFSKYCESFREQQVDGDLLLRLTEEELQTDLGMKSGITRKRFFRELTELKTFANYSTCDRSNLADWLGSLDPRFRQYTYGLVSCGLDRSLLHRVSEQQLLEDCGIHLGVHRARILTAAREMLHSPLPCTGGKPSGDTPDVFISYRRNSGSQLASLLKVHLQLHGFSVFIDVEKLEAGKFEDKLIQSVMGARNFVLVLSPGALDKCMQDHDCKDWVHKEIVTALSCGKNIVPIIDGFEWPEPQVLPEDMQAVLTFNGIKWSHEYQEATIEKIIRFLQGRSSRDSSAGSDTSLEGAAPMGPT
Chain of Mitogen-activated protein kinase 7 (Homo sapiens) (Q13164 whole entry, looked up, the tested form may be a part): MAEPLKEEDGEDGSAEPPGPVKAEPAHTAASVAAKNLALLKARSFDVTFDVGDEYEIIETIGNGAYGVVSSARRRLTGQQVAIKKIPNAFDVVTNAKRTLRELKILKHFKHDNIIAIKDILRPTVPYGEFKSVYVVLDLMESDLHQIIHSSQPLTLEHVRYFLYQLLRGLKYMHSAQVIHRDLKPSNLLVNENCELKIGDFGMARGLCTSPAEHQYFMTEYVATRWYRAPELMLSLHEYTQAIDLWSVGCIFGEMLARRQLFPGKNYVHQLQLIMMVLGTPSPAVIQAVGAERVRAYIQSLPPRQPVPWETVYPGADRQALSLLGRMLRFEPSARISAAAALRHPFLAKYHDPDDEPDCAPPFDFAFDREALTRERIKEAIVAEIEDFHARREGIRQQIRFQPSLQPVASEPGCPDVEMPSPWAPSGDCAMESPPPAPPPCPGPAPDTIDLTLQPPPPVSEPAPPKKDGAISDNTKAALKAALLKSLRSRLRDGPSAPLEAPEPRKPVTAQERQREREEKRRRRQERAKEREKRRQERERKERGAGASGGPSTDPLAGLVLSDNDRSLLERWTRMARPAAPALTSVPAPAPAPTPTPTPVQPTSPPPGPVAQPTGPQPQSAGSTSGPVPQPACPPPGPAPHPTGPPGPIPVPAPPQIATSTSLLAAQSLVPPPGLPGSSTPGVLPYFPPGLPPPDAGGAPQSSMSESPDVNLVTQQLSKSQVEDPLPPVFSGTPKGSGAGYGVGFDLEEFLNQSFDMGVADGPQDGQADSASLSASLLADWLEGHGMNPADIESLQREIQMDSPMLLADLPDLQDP
Chain of 6-phosphogluconate dehydrogenase, decarboxylating (Homo sapiens) (P52209 whole entry, looked up): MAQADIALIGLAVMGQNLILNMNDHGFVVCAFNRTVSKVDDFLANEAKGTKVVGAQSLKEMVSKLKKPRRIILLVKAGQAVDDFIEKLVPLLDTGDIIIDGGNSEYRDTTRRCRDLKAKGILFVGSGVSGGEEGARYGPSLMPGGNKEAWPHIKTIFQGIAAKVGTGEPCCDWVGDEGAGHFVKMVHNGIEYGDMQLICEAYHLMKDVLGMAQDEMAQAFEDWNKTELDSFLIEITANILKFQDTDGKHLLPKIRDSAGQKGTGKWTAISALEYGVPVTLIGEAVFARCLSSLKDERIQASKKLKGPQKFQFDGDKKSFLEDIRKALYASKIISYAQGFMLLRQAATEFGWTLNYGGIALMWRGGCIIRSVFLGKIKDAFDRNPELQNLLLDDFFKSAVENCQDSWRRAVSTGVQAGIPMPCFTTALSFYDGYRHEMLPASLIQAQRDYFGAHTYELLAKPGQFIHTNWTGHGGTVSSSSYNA

`CCCCC(=O)O[C@H]1CC[C@H]2[C@@H]3CCc4cc(O)ccc4[C@H]3CC[C@]12C`: in [1], the parasite load remaining was 36.5% (inactive). The viability in test [1] came to 98.1%. Moreover, the fluorescence ratio in test [2] is 1.02 (inactive). Besides, the inhibition is 3.18% (inactive) in [3] and 6.29% (inactive) in test [4]. Also, the fold change is 1 (inactive) in test [5] (setting [13]) and 2.83 in test [5] (setting [14]). Besides, the figures for the cell count in test [5] (setting [15]) and in test [5] (setting [16]) were 6120 and 6090, respectively. In addition, the values for the z-score in [6] (setting [17]), in test [6] (setting [18]) and in [9] were -1.02 (inactive), -0.171 and -1.51 (inactive), respectively. Further, the remaining NAD in test [7] is 10 nM (inactive). Further, the luciferase signal in test [8] was 84 AU (inactive).

Turning to `OC[C@H]1O[C@@H](Oc2cc(O)cc(/C=C/c3ccc(O)cc3)c2)[C@H](O)[C@@H](O)[C@@H]1O`, in [1], the parasite load remaining was 100% (inactive). Moreover, the viability in test [1] came out at 78.3%. Moreover, the fluorescence ratio in test [2] was 1 (inactive). The inhibition was 3.56% (inactive) in test [3] and 15% (inactive) in [4]. Further, in test [10], the result was inactive.

Turning to `CC(C)[N+]1(C)C2CCC1CC(OC(=O)C(CO)c1ccccc1)C2` (stereo not given), the survival in [11] is 16.6 (inactive). Also, the parasite load remaining in [1] is 58.8% (inactive) and 74.5% (inactive). Also, the viability in test [1] is 98.1% and 77.4%. Further, the fluorescence ratio in test [2] was 1.07 (inactive). Besides, the inhibition in [3] was -3.18% (inactive); in [4] it was 11.9% (inactive). Besides, the molecule was called inactive in test [10]. Further, the fold change is 0.921 (inactive) and 0.934 (inactive) and 0.97 (inactive) in [5] (setting [13]); 0.608 and 0.704 and 0.785 in [5] (setting [14]). In addition, the cell count in [5] (setting [15]) is 10300 and 7770 and 8120; in [5] (setting [16]), 11100 and 8310 and 8370. Further, the z-score in test [6] (setting [17]) was 0.162 (inactive); in test [6] (setting [18]), -0.136; in [9] it was 0.14 (inactive) and 0.88 (inactive).

For `COc1cccc(-c2cc(=O)c3cc(OC)ccc3o2)c1`, the inhibition in test [4] is -1.86% (inactive). Moreover, in [12], the red/green cell ratio (normalised) is 1.05 (inactive). In addition, the figures for the normalised cell number in [12] (setting [19]) and in test [12] (setting [20]) were 0.89 and 0.94, respectively.

As to `CN=C(N)NCCC[C@H](N)C(=O)O`, the parasite load remaining in [1] is 97.7% (inactive). The viability in [1] came to 72.8%. Besides, the fluorescence ratio in [2] is 0.99 (inactive). The inhibition in test [3] was -3.56% (inactive); in [4], 3.01% (inactive) and 12.6% (inactive). The red/green cell ratio (normalised) in [12] is 1.23 (inactive). Moreover, the normalised cell number was determined as 0.78 in test [12] (setting [19]) and 0.95 in test [12] (setting [20]). In addition, the fold change was 0.994 (inactive) and 0.867 (inactive) in test [5] (setting [13]); 0.824 and 0.665 in test [5] (setting [14]). Moreover, the cell count was 9540 and 7760 in [5] (setting [15]); 9600 and 8960 in test [5] (setting [16]). Moreover, the z-score in test [9] was 0.22 (inactive).

As to `CCCC1O[C@@H]2C[C@H]3[C@@H]4CCC5=CC(=O)C=C[C@]5(C)[C@H]4[C@@H](O)C[C@]3(C)[C@]2(C(=O)CO)O1` (stereo not given in full), the survival in [11] is 0.833 (inactive). Further, the parasite load remaining in [1] is 14% (inactive) and 67.2% (inactive) and 78.7% (inactive). Also, in [1], the viability is 116% and 115% and 75.3%. For the same molecule, the fluorescence ratio in test [2] is 1.05 (inactive). Besides, the inhibition is -1.36% (inactive) in test [3] and -12.1% (inactive) in test [4]. For the same molecule, the values for the z-score in test [6] (setting [17]) and in test [6] (setting [18]) were -0.382 (inactive) and -0.0716, respectively. Further, the remaining NAD in test [7] was 10 nM (inactive). Also, the luciferase signal in test [8] is 96 AU (inactive).

Regarding `Nc1ccn([C@@H]2O[C@H](CO)[C@@H](O)C2O)c(=O)n1` (stereo not given in full), in [1], the parasite load remaining is 112% (inactive) and 32.3% (inactive). Further, in test [1], the viability was 77.2% and 77%. In test [2], the fluorescence ratio was 1 (inactive). In addition, the inhibition was -5.15% (inactive) in test [3] and -3.33% (inactive) in test [4]. Besides, the values for the fold change in test [5] (setting [13]) and in test [5] (setting [14]) were 1.11 (inactive) and 1.22, respectively. Besides, the cell count in test [5] (setting [15]) is 3020; in test [5] (setting [16]), 2720. Further, the z-score in [6] (setting [17]) is 0.809 and -1.64 (inactive); in [6] (setting [18]) it was 2.19 and 0.364; in test [9], -1.98 (inactive). Further, in test [7], the remaining NAD is 10 nM (inactive). In [8], the luciferase signal was 88 AU (inactive).

A word on the viability: it is a read-out of living cells in per cent, often relative to untreated cells. Broadly, the inhibition is the change of the read-out against control, counted positive when it falls.
